Active and inactive are the calls of the source.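 The calls were made as follows, unless noted: active = thallium flux through the channel raised or lowered by more than 3 SD from vehicle-only wells, actives on both sides; inactive = the rest.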
Experiments:
[1] = modulation of C. elegans fzo-1 (AID 1259413; call rule not given here;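 also: fzo-1 mutant C. elegans worms in liquid wells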); conditions: C. elegans fzo-1 modulator screen, mean read-out; stronger effect = higher value
[2] = P. berghei load reduction in hepatocytes – cell-based, HepG2, luciferase luminescence, HepG2 viability, primary screen (AID 624349; in the data active = parasite load remaining mostly below about 12%, no sharp cut-off; inactive = mostly above about 10%;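 also: 100% = mean of DMSO negative control wells on the same plate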); conditions: P. berghei liver stage in HepG2, luciferase luminescence, concentration not given here; parasite load remaining: stronger effect = lower value; viability: measured here: HepG2 viability without parasites
[3] = signal quenchers or enhancers, Cy5 substrate/SSB – biochemical, NIH Clinical Collection, E. coli SSB, artefact control for HCV NS3 helicase inhibitor project (AID 743268; call rule not given here); conditions: Cy5-oligo bound E. coli SSB, fluorescence interference
[4] = system: Hepatitis C virus NS3 helicase; assay: blockers of NS3h binding to DNA – biochemical, fluorescence polarization, NIH Clinical Collection, primary screen (AID 743270; call rule not given here); conditions: NS3 helicase binding to Cy5-dT15 DNA, stronger effect = higher value, concentration not given here
[5] = molecular target: Single-stranded DNA-binding protein (Escherichia coli (strain K12)) (UniProt P0AGE0); assay: SSB-ssDNA binding inhibitors – biochemical, fluorescence polarization, NIH Clinical Collection, counter-screen for HCV NS3 helicase inhibitor project (AID 743271; in the data active = inhibition above about 28%); conditions: E. coli SSB-DNA binding, stronger effect = higher value, concentration not given here
[6] = compounds distorting NS3 helicase fluorescence signal – biochemical, NIH Clinical Collection, artefact control for HCV NS3 helicase inhibitor project (AID 743272; call rule not given here;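 also: HCV NS3 helicase with a Cy5 labelled single stranded DNA probe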); conditions: fluorescence interference counterscreen, HCV NS3 helicase assay; stronger effect = lower value
[7] = system: F380Y; assay: BK channel mutant inhibitors and activators – cell-based, U2OS BacMam, thallium flux, beta subunits, selectivity assay, profiling panel (AID 1259406); conditions: U2OS BacMam BK variants, at 30 µM;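 also: initial slope of Thallos dye fluorescence rise after thallium is added; log ratio against the mean of 0.3% DMSO vehicle wells on the same plate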
[8] = system: F380Y/beta1; assay: as above; conditions: U2OS BacMam BK variants, at 30 µM
[9] = system: F380Y/beta2Delta; assay: as above; conditions: U2OS BacMam BK variants, at 30 µM
[10] = system: F380Y/beta4; assay: as above; conditions: U2OS BacMam BK variants, at 30 µM
[11] = molecular target: Calcium-activated potassium channel subunit alpha-1 (Homo sapiens) + Leucine-rich repeat-containing protein 26 (Homo sapiens) (UniProt Q12791+Q2I0M4); assay: as above; conditions: U2OS BacMam BK variants, F380Y/Slo1WT/gamma1, at 30 µM
Calcium-activated potassium channel subunit alpha-1 (Homo sapiens) + Leucine-rich repeat-containing protein 26 (Homo sapiens), sequence (Q2I0M4 whole entry, looked up, one chain of several): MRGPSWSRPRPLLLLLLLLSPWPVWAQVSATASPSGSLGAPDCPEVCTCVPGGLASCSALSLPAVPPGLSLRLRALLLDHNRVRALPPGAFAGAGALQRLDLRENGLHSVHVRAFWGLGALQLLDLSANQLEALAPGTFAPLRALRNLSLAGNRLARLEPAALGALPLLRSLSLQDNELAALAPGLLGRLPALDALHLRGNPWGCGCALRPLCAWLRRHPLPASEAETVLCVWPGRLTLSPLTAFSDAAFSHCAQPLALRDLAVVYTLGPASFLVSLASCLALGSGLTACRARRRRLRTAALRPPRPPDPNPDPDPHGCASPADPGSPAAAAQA

[12] = system: R275C; assay: as above; conditions: U2OS BacMam BK variants, at 30 µM
[13] = system: R275C/beta1; assay: as above; conditions: U2OS BacMam BK variants, at 30 µM
[14] = system: R275C/beta2Delta; assay: as above; conditions: U2OS BacMam BK variants, at 30 µM
[15] = system: R275C/beta4; assay: as above; conditions: U2OS BacMam BK variants, at 30 µM
[16] = system: R275C/Slo1WT/beta2; assay: as above; conditions: U2OS BacMam BK variants, at 30 µM
[17] = system: Neuropilin-2 / VEGF-C interaction (human); assay: small molecules blocking Neuropilin-2/VEGF-C interaction – biochemical, microplate binding format, z-score (AID 743281; call rule not given here); conditions: microplate NRP2/VEGF-C binding assay; stronger effect = lower value
[18] = viability loss with induced miR-34 in A549 – imaging, A549 dox-inducible miR-34, nuclei and caspase counts, primary screen (AID 1347080;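 active = compounds whose cell count with miR-34 switched on is under 0.7 times the count with it off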); conditions: A549 miR-34 inducible, Hoechst nuclei count, 48 h
[19] = galactose survival enhancers in mitochondrial complex I cybrids – cell-based, galactose medium, ATP luminescence, primary screen (AID 1645843;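 active = z-score of at least 1.8 in each of two replicates, scored against plate mean and spread of sample wells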;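 also: positive z means more ATP and so rescue of galactose-driven cybrid death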); conditions: complex I mutant cybrid cells, 72 h, stronger effect = higher value
[20] = stronger effect = lower value, cell number ratio, induced over uninduced
[21] = measured here: relative caspase fold change +Dox/-Dox
[22] = measured here: total cells with miR-34 induction, stronger effect = lower value
[23] = measured here: total cells without miR-34 induction

C#C[C@]1(O)CC[C@H]2[C@@H]3CCC4=CC(=O)CC[C@@H]4[C@H]3CCC21C (some centres undefined)
inactive: mean signal [1] 236

CC1(C)O[C@@H]2C[C@H]3[C@@H]4CCC5=CC(=O)C=CC5(C)[C@@]4(F)[C@@H](O)CC3(C)C2(C(=O)CO)O1 (some centres undefined)
inactive: mean signal [1] 258

C=CC[C@@H]1C=C(C)C[C@H](C)C[C@H](OC)[C@H]2O[C@@](O)(C(=O)C(=O)N3CCCC[C@H]3C(=O)O[C@H](/C(C)=C/[C@@H]3CC[C@@H](O)[C@H](OC)C3)[C@H](C)[C@@H](O)CC1=O)[C@H](C)C[C@@H]2OC
inactive: parasite load remaining [2] 77.5% | fluorescence ratio [3] 0.94 | inhibition [4] -1.19% | inhibition [5] 2.21% | fluorescence ratio [6] 0.92 | log fold change Tl+ flux [8] -0.0137 | log fold change Tl+ flux [11] 0.0458 | log fold change Tl+ flux [12] -0.067 | log fold change Tl+ flux [16] 0.00553
72.5%: viability [2]
active: log fold change Tl+ flux [7] -0.344 | log fold change Tl+ flux [9] -0.629 | log fold change Tl+ flux [10] 0.109 | log fold change Tl+ flux [13] 0.274 | log fold change Tl+ flux [14] 0.123 | log fold change Tl+ flux [15] 0.467

CC(=O)NCCCCCCNC(C)=O
9330: cell count [18, 22]
1.58: fold change [18, 21]
inactive: parasite load remaining [2] 100% | fluorescence ratio [3] 1.01 | inhibition [4] -1.19% | inhibition [5] -3.18% | fluorescence ratio [6] 0.97 | z-score [17] -0.47 | mean signal [1] 268 | fold change [18, 20] 0.955 | z-score [19] 0.325 | log fold change Tl+ flux [7] 0.015 | log fold change Tl+ flux [9] -0.0186 | log fold change Tl+ flux [11] 0.0164 | log fold change Tl+ flux [12] 0.0387 | log fold change Tl+ flux [13] 0.0269 | log fold change Tl+ flux [14] -0.0786
66.5%: viability [2]
9770: cell count [18, 23]

CC1=C(C/C=C(\C)CCCC(C)CCCC(C)CCCC(C)C)C(=O)c2ccccc2C1=O (centres undefined)
inactive: mean signal [1] 243

CO[C@H]1C=CO[C@@]2(C)Oc3c(C)c(O)c4c(O)c(c5c(c4c3C2=O)NC2(CCN(CC(C)C)CC2)N=5)=NC(=O)C(C)=CC=C[C@H](C)[C@H](O)[C@@H](C)[C@@H](O)[C@@H](C)[C@H](OC(C)=O)[C@@H]1C
56.4%: viability [2]
inactive: parasite load remaining [2] 46.3% | log fold change Tl+ flux [7] 0.00735 | log fold change Tl+ flux [9] -0.052 | log fold change Tl+ flux [10] -0.0911 | log fold change Tl+ flux [11] -0.0288 | log fold change Tl+ flux [13] 0.0366 | log fold change Tl+ flux [14] -0.0385 | log fold change Tl+ flux [15] 0.0214 | log fold change Tl+ flux [16] 0.0234
active: log fold change Tl+ flux [8] -0.0974 | log fold change Tl+ flux [12] -0.134

CC12C=CC(=O)C=C1CC[C@@H]1[C@@H]2[C@@H](O)CC2(C)[C@H]1CC[C@]2(O)C(=O)CO (some centres undefined)
inactive: mean signal [1] 258

CCC(=O)NS(=O)(=O)c1ccc(-c2c(-c3ccccc3)noc2C)cc1
9000: cell count [18, 22]
inactive: parasite load remaining [2] 75.3% | z-score [17] 1.11 | mean signal [1] 273 | fold change [18, 20] 0.873 | z-score [19] 0.78 | log fold change Tl+ flux [7] 0.0552 | log fold change Tl+ flux [9] 0.000846 | log fold change Tl+ flux [11] 0.0287 | log fold change Tl+ flux [12] 0.0383 | log fold change Tl+ flux [13] -0.00911 | log fold change Tl+ flux [14] -0.00297
10300: cell count [18, 23]
68.9%: viability [2]
1.74: fold change [18, 21]

CON=C(C(=O)N[C@@H]1C(=O)N2C(C(=O)O)=C(COC(N)=O)CS[C@H]12)c1ccco1
11300: cell count [18, 23]
inactive: parasite load remaining [2] 58.2% | fluorescence ratio [3] 1.07 | inhibition [4] -4.09% | inhibition [5] 10.2% | fluorescence ratio [6] 1 | fold change [18, 20] 0.935 | z-score [19] -0.2 | log fold change Tl+ flux [7] 0.0216 | log fold change Tl+ flux [8] 0.0158 | log fold change Tl+ flux [9] 0.00116 | log fold change Tl+ flux [10] -0.0173 | log fold change Tl+ flux [11] -0.0114 | log fold change Tl+ flux [12] -0.0247 | log fold change Tl+ flux [13] -0.0484 | log fold change Tl+ flux [14] -0.0289 | log fold change Tl+ flux [15] 0.0531 | log fold change Tl+ flux [16] 0.0179
88.2%: viability [2]
10600: cell count [18, 22]
2.12: fold change [18, 21]

CC(=CCC1=C(C)C(=O)c2ccccc2C1=O)CCCC(C)CCCC(C)CCCC(C)C (centres undefined)
2.78: fold change [18, 21]
inactive: parasite load remaining [2] 49.5% | fluorescence ratio [3] 1.04 | inhibition [4] -1.36% | inhibition [5] 3.34% | fluorescence ratio [6] 0.97 | fold change [18, 20] 1.25 | z-score [19] -1.38 | log fold change Tl+ flux [7] -0.0115 | log fold change Tl+ flux [8] 0.045 | log fold change Tl+ flux [9] 0.0296 | log fold change Tl+ flux [10] 0.0448 | log fold change Tl+ flux [11] 0.0507 | log fold change Tl+ flux [12] 0.0242 | log fold change Tl+ flux [13] 0.0513 | log fold change Tl+ flux [14] 0.0188 | log fold change Tl+ flux [15] 0.0575 | log fold change Tl+ flux [16] -0.0288
6060: cell count [18, 23]
97.8%: viability [2]
7560: cell count [18, 22]

CO[C@H]1/C=C/O[C@@]2(C)Oc3c(C)c(O)c4c(O)c(c(C=NN5CCN(C6CCCC6)CC5)c(O)c4c3C2=O)NC(=O)/C(C)=C\C=C\[C@H](C)[C@H](O)[C@@H](C)[C@@H](O)[C@@H](C)[C@H](OC(C)=O)[C@@H]1C
8050: cell count [18, 23]
8010: cell count [18, 22]
inactive: parasite load remaining [2] 21% | fluorescence ratio [3] 1.06 | inhibition [4] -0.45% | inhibition [5] -0.48% | fluorescence ratio [6] 0.94 | fold change [18, 20] 0.995 | z-score [19] -1.41 | log fold change Tl+ flux [7] 0.0494 | log fold change Tl+ flux [8] 0.0885 | log fold change Tl+ flux [11] 0.0279 | log fold change Tl+ flux [12] 0.0114 | log fold change Tl+ flux [14] 0.0213 | log fold change Tl+ flux [16] 0.0216
active: log fold change Tl+ flux [9] 0.179 | log fold change Tl+ flux [10] 0.152 | log fold change Tl+ flux [13] 0.161 | log fold change Tl+ flux [15] 0.283
1.52: fold change [18, 21]
92%: viability [2]
